{"source": "ChEMBL document CHEMBL1157539", "about": "“Thousands of chemical starting points for antimalarial lead identification” (Nature, 2010)", "type_in_all_cases": "functional", "key": {"[1]": {"test_system": "Plasmodium falciparum", "test": "GSK_TCMDC: Inhibition of Plasmodium falciparum 3D7 in whole red blood cells, using parasite LDH activity as an index of growth. Test compounds present at 2uM"}, "[2]": {"test_system": "Plasmodium falciparum", "test": "GSK_TCMDC: Inhibition of Plasmodium falciparum Dd2 in whole red blood cells, using parasite LDH activity as an index of growth. Test compounds present at 2uM"}, "[3]": {"test_system": "HepG2", "test": "GSK_TCMDC: Percent inhibition of human HepG2 cell line. Test compounds present at 10uM."}}, "data": [{"smiles": "Cc1cc(NCCC(=O)Nc2ccccc2)nc(NCCc2ccccc2)n1.O=C(O)C(F)(F)F", "values": [{"measurement": "Inhibition", "setting": "[1]", "result": 99, "unit": "%"}, {"measurement": "Inhibition", "setting": "[2]", "result": 8, "unit": "%"}, {"measurement": "Inhibition", "setting": "[3]", "result": 0, "unit": "%"}]}, {"smiles": "COc1cc2nc(NCCn3ccnc3C)nc(NCCc3ccccc3)c2cc1OC", "values": [{"measurement": "Inhibition", "setting": "[1]", "result": 99, "unit": "%"}, {"measurement": "Inhibition", "setting": "[2]", "result": 0, "unit": "%"}, {"measurement": "Inhibition", "setting": "[3]", "result": 21, "unit": "%"}]}, {"smiles": "Cl.O=C(C(=O)c1ccc(Nc2ccnc3cc(-c4ccccn4)ccc23)cc1)c1ccccc1", "values": [{"measurement": "Inhibition", "setting": "[1]", "result": 93, "unit": "%"}, {"measurement": "Inhibition", "setting": "[2]", "result": 34, "unit": "%"}, {"measurement": "Inhibition", "setting": "[3]", "result": 22, "unit": "%"}]}, {"smiles": "O=C(O)C(F)(F)F.O=S(=O)(NCCN1CCCC1)c1ccc(-c2ccc(CNC3Cc4ccccc4C3)cc2)cc1", "values": [{"measurement": "Inhibition", "setting": "[1]", "result": 99, "unit": "%"}, {"measurement": "Inhibition", "setting": "[2]", "result": 91, "unit": "%"}, {"measurement": "Inhibition", "setting": "[3]", "result": 61, "unit": "%"}]}, {"smiles": "O=C(Nc1ccccc1Cc1ccccc1)c1ccccc1[N+](=O)[O-]", "values": [{"measurement": "Inhibition", "setting": "[1]", "result": 98, "unit": "%"}, {"measurement": "Inhibition", "setting": "[2]", "result": 59, "unit": "%"}, {"measurement": "Inhibition", "setting": "[3]", "result": 0, "unit": "%"}]}, {"smiles": "Nc1ccc2nc(C=Cc3ccc(Cl)cc3)[nH]c2c1", "values": [{"measurement": "Inhibition", "setting": "[1]", "result": 91, "unit": "%"}, {"measurement": "Inhibition", "setting": "[2]", "result": 83, "unit": "%"}, {"measurement": "Inhibition", "setting": "[3]", "result": 19, "unit": "%"}]}, {"smiles": "CC(=O)c1ccc(NC(=O)Nc2ccc(N(C)c3ccnc(Nc4cccc(CS(C)(=O)=O)c4)n3)cc2)cc1", "values": [{"measurement": "Inhibition", "setting": "[1]", "result": 100, "unit": "%"}, {"measurement": "Inhibition", "setting": "[2]", "result": 98, "unit": "%"}, {"measurement": "Inhibition", "setting": "[3]", "result": 86, "unit": "%"}]}, {"smiles": "Nc1nc(N)c2c(ccc3c2ccn3Cc2cccc3ccccc23)n1", "values": [{"measurement": "Inhibition", "setting": "[1]", "result": 99, "unit": "%"}, {"measurement": "Inhibition", "setting": "[2]", "result": 95, "unit": "%"}, {"measurement": "Inhibition", "setting": "[3]", "result": 65, "unit": "%"}]}, {"smiles": "CN(C(=O)c1cc2c(-c3cncnc3)cccc2[nH]1)c1ccccc1", "values": [{"measurement": "Inhibition", "setting": "[1]", "result": 92, "unit": "%"}, {"measurement": "Inhibition", "setting": "[2]", "result": 99, "unit": "%"}, {"measurement": "Inhibition", "setting": "[3]", "result": 1, "unit": "%"}]}, {"smiles": "CC(=NNC(N)=O)C1=C(O)C(c2ccccc2)N(C2CCCCC2)C1=O", "note": "(configuration not stated)", "values": [{"measurement": "Inhibition", "setting": "[1]", "result": 93, "unit": "%"}, {"measurement": "Inhibition", "setting": "[2]", "result": 96, "unit": "%"}, {"measurement": "Inhibition", "setting": "[3]", "result": 59, "unit": "%"}]}, {"smiles": "NC(=O)c1ccc(-n2cnc3cc(F)ccc32)cc1OCc1ccccc1C(F)(F)F.NC(=O)c1ccc(-n2cnc3ccc(F)cc32)cc1OCc1ccccc1C(F)(F)F", "values": [{"measurement": "Inhibition", "setting": "[1]", "result": 97, "unit": "%"}, {"measurement": "Inhibition", "setting": "[2]", "result": 93, "unit": "%"}, {"measurement": "Inhibition", "setting": "[3]", "result": 55, "unit": "%"}]}, {"smiles": "CN(C)C(CNC(=O)c1cc(-c2ccncc2)c(-c2ccc(Cl)c(O)c2)o1)c1ccccc1.O=C(O)C(F)(F)F", "note": "(configuration not stated)", "values": [{"measurement": "Inhibition", "setting": "[1]", "result": 91, "unit": "%"}, {"measurement": "Inhibition", "setting": "[2]", "result": 28, "unit": "%"}, {"measurement": "Inhibition", "setting": "[3]", "result": 28, "unit": "%"}]}, {"smiles": "Cc1ccc(NS(=O)(=O)c2ccc(C(C)N3CCC(N4CCCCC4)CC3)cc2)cc1C", "note": "(configuration not stated)", "values": [{"measurement": "Inhibition", "setting": "[1]", "result": 97, "unit": "%"}, {"measurement": "Inhibition", "setting": "[2]", "result": 82, "unit": "%"}, {"measurement": "Inhibition", "setting": "[3]", "result": 66, "unit": "%"}]}, {"smiles": "O=C(/C=C/c1ccc(Cl)cc1)NCCCCCN1CCC(C(=O)Nc2ccc(Cl)c(Cl)c2)CC1", "values": [{"measurement": "Inhibition", "setting": "[1]", "result": 100, "unit": "%"}, {"measurement": "Inhibition", "setting": "[2]", "result": 0, "unit": "%"}, {"measurement": "Inhibition", "setting": "[3]", "result": 47, "unit": "%"}]}, {"smiles": "Cc1ccc2nc(C)cc(N/N=C/c3ccc([N+](=O)[O-])cc3)c2c1", "values": [{"measurement": "Inhibition", "setting": "[1]", "result": 100, "unit": "%"}, {"measurement": "Inhibition", "setting": "[2]", "result": 15, "unit": "%"}, {"measurement": "Inhibition", "setting": "[3]", "result": 10, "unit": "%"}]}, {"smiles": "Cl.Oc1ccc(CCNc2nc(NCCCOc3ccccc3-c3ccc(C(F)(F)F)cc3)nc(N3CCNCC3)n2)cc1", "values": [{"measurement": "Inhibition", "setting": "[1]", "result": 100, "unit": "%"}, {"measurement": "Inhibition", "setting": "[2]", "result": 49, "unit": "%"}, {"measurement": "Inhibition", "setting": "[3]", "result": 64, "unit": "%"}]}, {"smiles": "CSc1nc2nc(C)c(Cc3cccc(F)c3)c(C)n2n1", "values": [{"measurement": "Inhibition", "setting": "[1]", "result": 87, "unit": "%"}, {"measurement": "Inhibition", "setting": "[2]", "result": 45, "unit": "%"}, {"measurement": "Inhibition", "setting": "[3]", "result": 3, "unit": "%"}]}, {"smiles": "Nc1nc(N)c2c(ccc3c2ccn3Cc2ccccn2)n1", "values": [{"measurement": "Inhibition", "setting": "[1]", "result": 90, "unit": "%"}, {"measurement": "Inhibition", "setting": "[2]", "result": 94, "unit": "%"}, {"measurement": "Inhibition", "setting": "[3]", "result": 66, "unit": "%"}]}, {"smiles": "CCOC(=O)c1c(CSc2ccccc2)oc2cc(CN(C)C)c(O)c(Cl)c12", "values": [{"measurement": "Inhibition", "setting": "[1]", "result": 99, "unit": "%"}, {"measurement": "Inhibition", "setting": "[2]", "result": 70, "unit": "%"}, {"measurement": "Inhibition", "setting": "[3]", "result": 12, "unit": "%"}]}, {"smiles": "COc1cccc(CN2CCCN(Cc3cccc(NC(=O)c4cc5ccccc5s4)c3)CC2)c1.O=C(O)C(F)(F)F", "values": [{"measurement": "Inhibition", "setting": "[1]", "result": 89, "unit": "%"}, {"measurement": "Inhibition", "setting": "[2]", "result": 16, "unit": "%"}, {"measurement": "Inhibition", "setting": "[3]", "result": 17, "unit": "%"}]}, {"smiles": "Cc1cccc2nc(-c3cccc(-c4cccc(NC(=O)CC5NC(=O)c6ccccc65)c4)c3)[nH]c12", "note": "(configuration not stated)", "values": [{"measurement": "Inhibition", "setting": "[1]", "result": 92, "unit": "%"}, {"measurement": "Inhibition", "setting": "[2]", "result": 49, "unit": "%"}, {"measurement": "Inhibition", "setting": "[3]", "result": 8, "unit": "%"}]}, {"smiles": "O=C(Nc1ccc2c(c1)CCC2)c1cccc(CN2CCCN(Cc3cccc(O)c3)CC2)c1.O=C(O)C(F)(F)F", "values": [{"measurement": "Inhibition", "setting": "[1]", "result": 91, "unit": "%"}, {"measurement": "Inhibition", "setting": "[2]", "result": 20, "unit": "%"}, {"measurement": "Inhibition", "setting": "[3]", "result": 10, "unit": "%"}]}, {"smiles": "Clc1ccc(CNc2nc(NCCc3c[nH]cn3)nc(N3CCCC4CCCCC43)n2)cc1", "note": "(configuration not stated)", "values": [{"measurement": "Inhibition", "setting": "[1]", "result": 100, "unit": "%"}, {"measurement": "Inhibition", "setting": "[2]", "result": 100, "unit": "%"}, {"measurement": "Inhibition", "setting": "[3]", "result": 10, "unit": "%"}]}, {"smiles": "COc1cc2c(cc1OC)C(c1ccc(Br)cc1)CN(C)CC2.Cl", "note": "(configuration not stated)", "values": [{"measurement": "Inhibition", "setting": "[1]", "result": 86, "unit": "%"}, {"measurement": "Inhibition", "setting": "[2]", "result": 0, "unit": "%"}, {"measurement": "Inhibition", "setting": "[3]", "result": 8, "unit": "%"}]}, {"smiles": "O=C(O)C(F)(F)F.OCC1CCN(Cc2ccc(-c3ccc(-c4nc5cc(C(F)(F)F)ccc5[nH]4)cc3)cc2)CC1", "values": [{"measurement": "Inhibition", "setting": "[1]", "result": 100, "unit": "%"}, {"measurement": "Inhibition", "setting": "[2]", "result": 91, "unit": "%"}, {"measurement": "Inhibition", "setting": "[3]", "result": 17, "unit": "%"}]}, {"smiles": "Cc1cc2c(NC(=O)NC3CCN(CCc4cccc(Cl)c4)CC3)cccc2cn1.Cl", "values": [{"measurement": "Inhibition", "setting": "[1]", "result": 100, "unit": "%"}, {"measurement": "Inhibition", "setting": "[2]", "result": 27, "unit": "%"}, {"measurement": "Inhibition", "setting": "[3]", "result": 12, "unit": "%"}]}, {"smiles": "COc1cccc(NC(=O)NCCNc2ccnc(Nc3ccc(F)cc3)n2)c1", "values": [{"measurement": "Inhibition", "setting": "[1]", "result": 94, "unit": "%"}, {"measurement": "Inhibition", "setting": "[2]", "result": 1, "unit": "%"}, {"measurement": "Inhibition", "setting": "[3]", "result": 18, "unit": "%"}]}, {"smiles": "COc1cc2nc(-c3ccccc3)nc(N3CCN(C(=O)c4ccco4)CC3)c2cc1OC", "values": [{"measurement": "Inhibition", "setting": "[1]", "result": 89, "unit": "%"}, {"measurement": "Inhibition", "setting": "[2]", "result": 87, "unit": "%"}, {"measurement": "Inhibition", "setting": "[3]", "result": 0, "unit": "%"}]}, {"smiles": "CN(C(=O)/C=C/c1ccccc1F)C1CCN(CCCCCNC(=O)/C=C/c2ccc(Cl)c(Cl)c2)CC1", "values": [{"measurement": "Inhibition", "setting": "[1]", "result": 89, "unit": "%"}, {"measurement": "Inhibition", "setting": "[2]", "result": 59, "unit": "%"}, {"measurement": "Inhibition", "setting": "[3]", "result": 73, "unit": "%"}]}]}
